An excerpt weighted towards active compounds, which were near 5.4% of everything screened.
Sm TGR inh – S. mansoni TGR enzyme inhibition | Q962Y6 | purified TGR, DTNB reduction, TNB absorbance 405 nm | Potency, µM (series often up to 114 µM), inactives show top-dose activity change, negative = inhibition, usual class: inhibitors | 360,000 tested, 3% active; active = well fitted inhibition curve with a large enough effect; inconclusive = small, poorly fitted or top-dose-only effect; inactive = no such curve, though single readings can be large or run the other way; note: nearly all actives have a fitted effect of over 60% in size
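TGR 20 nM + NADPH 100 uM (dispensed conc.), cpd preinc 15 min RT; start with NADPH (500 uM addition) then DTNB (15 mM addition). Kinetic TNB absorbance, 405 nm filter. Four-parameter Hill fit across titration.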
VACV Venus inh – vaccinia inhibition (Venus reporter). 330,000 tested, 0.46% active. Potency, µM (titrated, usually from 36.5 µM), inactives show at the top dose activity change, negative = inhibition, usual class: inhibitors. Vaccinia virus Venus reporter expression, fluorescence. AID 720580; calls by dose curve; tested in A549 cells; note: nearly all actives have a fitted effect of over 30% in size
FMDV antiviral – blocks foot and mouth disease virus; Potency, µM (highest dose often 57.9 µM), inactives show at the highest dose activity change, negative = inhibition, most hits filed as inhibitors; 410,000 tested, 1.2% active; FMDV antiviral cell-based qHTS; calls by dose curve; tested in HEK293T cells; note: read-out not given here; nearly all actives have a fitted effect of over 45% in size
LASV entry inh – Lassa virus entry inhibition; 300,000 tested, 1.2% active; Lassa virus pseudotype entry inhibition, cell reporter; Potency, µM (highest dose often 37.9 µM), for inactives: at the top dose activity change, negative = inhibition, hits mostly inhibitors; calls by dose curve; tested in HEK293 cells; note: nearly all actives have a fitted effect of over 50% in size
VACV mCherry inh – inhibitors of vaccinia virus infection (mCherry reporter signal). Vaccinia virus mCherry reporter infection, fluorescence. Potency, µM (doses to about 36.5 µM), for the others: at the top dose activity change, negative = inhibition, usual class: inhibitors. 310,000 tested, 0.63% active; calls by dose curve; tested in A549 cells; note: nearly all actives have a fitted effect of over 35% in size
Marburg entry inh – blocks Marburg virus binding to or entry into cells. Marburg virus pseudotyped entry inhibition, cell reporter. Potency, µM (doses to about 37.8 µM), inactives show at the highest dose activity change, negative = inhibition, most hits filed as inhibitors. 300,000 tested, 1.8% active. AID 540276; calls by dose curve; tested in HEK293 cells
* = called active by the depositor; i = inactive; u = inconclusive; x = not tested or not shown; [ ] = another dose, or the depositor's remark. % is set by controls: 0 for no effect and ±100 for the full control effect; potency is the fitted concentration of half-maximal effect.

SMILES | Sm TGR inh | VACV Venus inh | FMDV antiviral | LASV entry inh | VACV mCherry inh | Marburg entry inh
Cc1ccccc1Nc1nc(CSc2nnc(-c3ccoc3C)n2C)cs1 | 35.5µM* | x | -0.3% | -8.6% | x | -0.7%
CCOC(=O)Cn1c(=O)c2c(nc(N3CCOCC3)n2Cc2ccccc2)n(C)c1=O | -4.3% | -8.5% | -20.5% | -17.4%[46.1 µM] | -19.2% | u
COc1ccc(CNc2nc3c(c(=O)n(Cc4ccc(Cl)cc4)c(=O)n3C)n2C)cc1 | -4.2% | x | 12.6µM* | u | x | u
Cc1ccc(N(C(=O)CNC(=O)c2ccco2)C(C(=O)NC2CCCCC2)c2cccnc2)cc1C (configuration not stated) | -9.6% | 0.9% | -6.9% | -7.1% | -8.2% | -7.2%[46.1 µM]
CCc1cccc(-n2c(=O)c3cccnc3n2CC(=O)NCc2ccccc2Cl)c1 | 6.0% | -11.5%[7.34 µM] | 6.1% | -8.1%[46.1 µM] | -11.4%[7.34 µM] | x
COC(=O)CCCCC(=O)OC | -1.0% | -8.0% | -18.1% | x | i | x
CCC(=O)NC(c1ccc(C)cc1)c1cc([N+](=O)[O-])c2cccnc2c1O (configuration not stated) | -28.9% | u | u | u | 11.2µM* | u
CC(C)(C)OC(=O)NCc1ccc(CNC(=O)c2nc[nH]c2C(=O)NCc2ccc(CNC(=O)OC(C)(C)C)cc2)cc1 | x | u | 12.6µM* | x | u | x
CCOC(=O)C1=C(O)/C(=C\c2cc(C)n(-c3ccc(F)cc3)c2C)N=C1C | 14.1µM* | 69.8% | -15.8% | -19.6% | -7.7% | -13.7%[46.1 µM]
Cc1cccc2c(C(O)c3cn(C)c4ccccc34)c[nH]c12 (configuration not stated) | x | 15.4% | x | x | -10.8% | x
COCCNC(=O)/C(C#N)=C\c1ccc(CNC(=O)C(=O)Nc2ccc(C)c(C)c2)o1 | x | x | u | 12.7% | x | 0.8%
CCC(=O)N1CCc2cc(Br)cc(S(=O)(=O)N3CCCC(C(=O)NCc4ccccc4)C3)c21 (configuration not stated) | 0.5% | -12.0% | 0.0% | -7.8%[46.1 µM] | -1.8% | 5.6%[46.1 µM]
CCc1ccc(-c2nc(CS(=O)CC(=O)NC3CC3)c(C)o2)cc1 (configuration not stated) | 3.98µM* | 1.4%[7.34 µM] | 20.0% | x | 1.2%[7.34 µM] | x
CN1C(=S)N(c2ccccc2)C(=O)/C1=C/c1ccco1 | u | -7.3% | -6.3% | 0.2% | -2.9% | -13.5%
COC(=O)c1c(-c2cccs2)csc1NC(=O)COc1ccc(C(C)C)cc1 | 12.0% | -0.1% | -27.6% | 4.5%[46.1 µM] | -3.2% | 8.6%[46.1 µM]
COc1ccc(-n2ncc3c(N4CCCCC4)ncnc32)cc1 | 3.3% | -23.1% | 10µM* | x | -18.9% | x
COC(=O)[C@H](C=C[C@H](C)Cc1cc(Br)cc(OCc2ccccc2)c1OC)OCc1ccccc1 | x | x | x | x | x | -15.1%[14.2 µM]
Cc1cc(C(c2ccc(C)o2)c2ccc(C)o2)c(O)c([N+](=O)[O-])c1 | 44.7µM* | -11.1% | u | 5.2% | -17.8% | -17.6%
O=c1ccc2ccccc2c2ccccc12 | x | -5.3% | 12.6µM* | x | 10.0% | x
O=c1c(-c2ccc(Br)cc2)[n+]([O-])c2ccccc2n1OCc1ccccc1 | -5.1% | x | -3.8% | x | x | x
COc1ccccc1Nc1nn2c(=O)c3ccc(C(=O)NCCC4=CCCCC4)cc3nc2s1 | 4.0% | 7.94µM* | u | u | 8.91µM* | x
CC(=O)Nc1ccc(/C=C/C(=O)c2ccc(-n3nncc3-c3ccccc3)cc2)cc1 | x | -6.7% | x | x | -3.6% | x
Cn1ncc(Cl)c1C(=O)Nc1cccc(Cl)c1 | 44.7µM* | x | 10.3% | u | x | 11.6%
CC(=O)Nc1cccc(-c2csc(C(C)(O)c3cccc(F)c3)n2)c1 (configuration not stated) | x | -27.7% | u | x | u | x
OC(c1ccc2c(c1)CN(Cc1ccc3nsnc3c1)CCO2)C1CCCCC1 (configuration not stated) | x | -2.1% | -9.5% | x | -10.2% | x
SMILES | Sm TGR inh | VACV Venus inh | FMDV antiviral | LASV entry inh | VACV mCherry inh | Marburg entry inh
Cc1ccc(C)c(NC(=S)NC(NC(=O)/C=C/c2ccccc2)C(Cl)(Cl)Cl)c1 (configuration not stated) | 6.0% | x | -22.8% | 7.3µM* | x | u
O=S(=O)(Nc1ccc(-c2ccc(N3CCCC3)nn2)cc1)c1ccc(Br)cc1 | 6.3% | -22.2% | 25.7% | -24.8%[46.1 µM] | i | x
CCC1CSC(Nc2ccc(C(=O)/C=C/c3ccc(OC)c(OC)c3)cc2)=N1 (configuration not stated) | 3.1% | u | 25.1µM* | 23.1µM* | 11.2µM* | u
O=C(O)/C=C/C(=O)Nc1cccc(C(F)(F)F)c1 | u | -24.8% | -27.2% | 12.4% | i | -4.1%[46.1 µM]
CN(C)c1ccc(CC(=O)N2CCCC(c3cc(C(=O)Nc4ccc(C(C)(C)C)cc4)no3)C2)cc1 (configuration not stated) | x | u | 17.8µM* | x | -14.5% | x
O=c1[nH]c2ccc(NC(=S)Nc3ccccc3Cl)cc2[nH]1 | 50.1µM* | -13.9% | 0.0% | 1.0% | x | u
CNCCc1ccccn1 | 3.8% | -18.1% | 0.0% | 4.0% | -21.5% | 5.3%
CSc1cccc(NC(=O)c2c(Cl)cnn2C)c1 | -5.7% | 5.6% | 34.4% | u | -16.0% | 25.7%
COc1cccc(CNC(=O)c2ccc3c(c2)nnn3C2CCCC2)c1 | 5.8% | -4.0% | -12.8% | -10.8%[46.1 µM] | -3.6% | x
O=C(c1ccc(CNS(=O)(=O)c2ccccc2)cc1)N1CCC2(CC1)OCCO2 | 39.8µM* | -13.3% | 2.6% | -2.9% | i | -15.3%[46.1 µM]
COc1ccc(/C=C2\SC(=S)N(CCCC(=O)NNC(=O)c3ccccc3O)C2=O)cc1 | 1.4% | -18.7% | 4.47µM* | 2.24µM* | 0.0% | u
COCCn1c(C)cc(O)c(C(=O)Nc2cccc(Cl)c2)c1=O | 3.7% | x | -3.0% | x | x | x
CCCc1c(-c2cccc(Cl)c2)ncn1Cc1ccccc1OC | x | -11.9% | u | x | -10.4% | x
N=c1c(C(=O)NCc2ccccc2)cc2c(=O)n3ccccc3nc2n1Cc1ccco1 | 0.0% | -18.5% | -28.5% | -27.3% | -28.2% | 11.2µM*
COc1ccc(CN2CCOc3c(O)cc(-c4cc(C)c5ccc(F)cc5n4)cc3C2)c(O)c1 | x | -9.5% | -23.1% | x | -18.0% | x
CNC(=O)c1ccc(CSc2nc3ccncc3n2Cc2ccc(C)cc2)cc1 | -7.9% | -14.9% | -23.9% | -1.6%[46.1 µM] | -16.0% | -14.0%[46.1 µM]
O=C1CNC(=S)N1CCc1ccc(O)c(O)c1 | 1.78µM* | 16.0% | 0.6% | -10.7%[46.1 µM] | i | 6.1%[46.1 µM]
O=C(O)CCS(=O)(=O)c1nc(-c2cccs2)cc(C(F)(F)F)n1 | 50.1µM* | x | -26.1% | -14.4% | x | -11.4%
Cn1c(=O)c(N)c2c3c(c(Br)ccc31)C(=O)c1ccccc1-2 | 12.6µM* | x | u | x | x | x
COc1ccc2sc(-c3ccc(SC)cc3)c(-c3ccc(O)cc3)c2c1 | x | 11.2µM* | -24.7% | x | u | x
CC(C)C(=O)c1cn(Cc2ccccc2C#N)c2ccccc12 | -1.2% | -5.2% | -26.3% | -23.1% | x | u
O=C1CC(Sc2ccc(Cl)cc2)C(=O)N1c1ccc2c(c1)OCCO2 (configuration not stated) | 3.98µM* | -0.4% | -16.8% | 3.2% | -4.8% | u
